From PubChem BioAssay AID504466 (National Center for Advancing Translational Sciences (NCATS), 2011)
In all, about 330,000 compounds went through this assay and about 4,200 (1.3%) were called active. Not shown: some 6% with an inconclusive outcome. Only a selection was taken, and actives are over-represented in it overall. Values without a mark were called inactive. Calls come from the whole dose curve; as a rule, active = well fitted activation curve with a large enough effect; inconclusive = small, poorly fitted or top-dose-only effect; inactive = no such curve, though single readings can be large or run the other way.

assay: qHTS screen for small molecules that induce genotoxicity in human embryonic kidney (HEK293T) cells expressing luciferase-tagged ELG1; conditions: HEK293T ELG1-luciferase reporter, luminescence, 16 h; series mostly up to 46 µM; activity change, positive = activation: at the top concentration; note: nearly all actives have a fitted effect of over 60% in size; for activity change, positive = activation: % of control where 0% means no effect
Procedure, shortened: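 HEK293T cells expressing luciferase-tagged ELG1 were treated with compound or DMSO for 16 hr at 37°C. Luciferase activity was then read after 30 min with ONE-Glo at room temperature; rising signal flags genetic stress.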
Potency is the fitted concentration of half-maximal effect.

Row | Structure (SMILES) | activity change, positive = activation | Potency
1 | C=CC[C@@H](CC(=O)N[C@@H](CO)Cc1ccccc1)C(=O)N[C@H](COC(=O)[C@H](CC=C)CC(=O)OC(C)(C)C)Cc1ccccc1 | 10.3% | –
2 | CSc1ncccc1C(=O)Nc1ccc2c(c1)OCO2 | 5.57% | –
3 | CC(C)(C)OC(=O)C[C@@H]1C/C=C\C[C@@H](CC(=O)N(CCO)Cc2ccccc2)C(=O)N[C@H](Cc2ccccc2)COC1=O | -0.66% | –
4 | O=C(N=C1SC2CS(=O)(=O)CC2N1c1ccccc1)c1ccccc1 (configuration not stated) | 5.92% | –
5 | C/C(CC(=O)Nc1ccc(N(C)C)cc1)=N\NC(=O)c1ccccc1F | 12.6% | –
6 | Cc1cc(C(=O)NCCc2ccc(Cl)cc2)n(-c2ccccc2)n1 | -0.508% | –
7 | O=C(CNC(=O)c1n[nH]c2ccccc12)Nc1cc(Cl)ccc1Cl | 1.36% | –
8 | COCCCNC(=O)CC1C[C@H](C(=O)N2CCCCC2)[C@@]2(CCc3ccccc3)c3[nH]c4ccccc4c3CCN2C1=O (some centres not stated) | -2.19% | –
9 | CC(=O)Nc1ccc(/C=N/NC(=O)c2cccs2)cc1 | – | 16.4 µM (active)
10 | COc1cc(SC)ccc1C(=O)NNC(=O)C1COc2ccccc2O1 (configuration not stated) | 0.869% | –
11 | CCCCNC(=O)C(C)N(CCN(C)C)C(=O)CCCCCN1C(=O)NC(c2ccc(Cl)cc2)C(C(=O)OCc2ccccc2)=C1C (configuration not stated) | -3.93% | –
12 | COc1cc(C(=O)OCc2cc(=O)n3ccsc3n2)ccc1OC(C)C | 7.03% | –
13 | Cc1ccc(C)c(S(=O)(=O)N2CCN(c3ncnc4sccc34)CC2)c1 | -12.2% | –
14 | Cc1ccc(C)c(C(C)NC(=O)C2CCCO2)c1 (configuration not stated) | -2.35% | –
15 | O=C(C(=O)N1CCc2ccccc2C1)N1CCc2ccccc2C1 | 3.73% | –
16 | N#CC(=C1SC=CS1)c1nc(-c2ccccc2)cs1 | – | 5.8 µM (active)
17 | COc1ccccc1N=Cc1c(O)c2ccccc2oc1=O | 0.524% | –
18 | CC[C@]1(C(=O)OC)[C@H]2C(=O)N(Cc3ccccc3)C(=O)[C@H]2[C@H]2CN=C(SCc3ccccc3)N21 | -1.3% | –
19 | O=S(=O)(NCC1CN(S(=O)(=O)c2ccc3c(c2)OCCO3)C1)c1c(F)cccc1F | -2.32% | –
20 | Cc1cc(C(=O)COc2ccccc2Cl)c(C)n1C1CC1 | 8.23% | –
21 | CCOC(=O)[C@@H]1[C@H]2COc3ccc(Br)cc3[C@H]2N2C(=O)N(c3ccc(C)cc3)C(=O)[C@@]12C | -1.54% | –

Row | Structure (SMILES) | activity change, positive = activation | Potency
22 | Cc1ccccc1OCC(=O)Nc1nc(C)c(C(=O)N(C)C)s1 | -0.0756% | –
23 | O=C(Nc1ccccc1)c1ccc2c(c1)OCCCO2 | – | 0.517 µM (active)
24 | N#Cc1ccccc1NC(=O)c1cccc(COc2ccc(Cl)cc2Cl)c1 | – | 0.461 µM (active)
25 | Cc1nn(-c2ccccc2)nc1C(=O)OCC(=O)N1CCCCC1C (configuration not stated) | 0.888% | –
26 | Cc1nccn1CC(=O)N/N=C/c1ccc(O)c(O)c1 | 0.2% | –
27 | CCCN(C(=O)CSc1nnc(N)s1)c1c(N)n(Cc2ccccc2)c(=O)[nH]c1=O | -2% | –
28 | CC(=O)c1sc(NC(=O)C2=NN(c3ccccc3)C(=O)CC2)nc1C | -0.325% | –
29 | CC(CNC(=O)Cn1cnc2c(OCc3ccccc3)ncnc21)c1ccccc1 (configuration not stated) | 1.33% | –
30 | Cc1cc(C(=O)COC(=O)C2CC2)c(C)n1-c1ccc(F)cc1 | – | 2.59 µM (active)
31 | COC(=O)[C@]1(C)N[C@H](CN(C)C(=O)c2ccc(C(C)(C)C)cc2)[C@@H]2C(=O)N(C)C(=O)[C@@H]21 | 1.84% | –
32 | COc1ccc(NS(=O)(=O)c2cc(NC(=O)c3ccc(S(=O)(=O)N(C)C)cc3)ccc2N2CCOCC2)cc1 | -0.544% | –
33 | COc1ccc2oc(=O)c(C(=O)NCc3ccccn3)cc2c1 | 10.3% | –
34 | CC(C)(C)OC(=O)NNc1c2ccccc2nc2ccccc12 | -4.89% | –
35 | Cc1cccc(C)c1-n1c(C)cc(/C=C2\C(=O)NN(c3ccccc3)C2=O)c1C | 5.82% | –
36 | Cc1ccc(NC(=O)C2CC2)cc1S(=O)(=O)N1CCOCC1 | -0.262% | –
37 | O=C(Nc1cccc(-c2nc3ccccc3[nH]2)c1)c1ccc(C(=O)Nc2cccc(-c3nc4ccccc4[nH]3)c2)cc1 | 8.18% | –
38 | O=c1c2c(nc3n1CCCCC3)sc1c(O)cccc12 | – | 2.06 µM (active)
39 | CC(C)COc1ccc(C(=O)NNC(=O)CCC(=O)c2cccs2)cc1 | 1.16% | –
40 | COc1ccc(-c2noc(-c3ccc(C)cc3)n2)cc1 | – | 3.66 µM (active)
41 | O=C(Nc1ccc(Cl)cn1)c1ccc2c(c1)OCCO2 | – | 1.16 µM (active)
42 | Cc1cccc(NS(=O)(=O)c2ccc(C)c(C(=O)NCc3cccnc3)c2)c1 | -1.11% | –

Row | Structure (SMILES) | activity change, positive = activation | Potency
43 | COc1ccc2[nH]c3c(c2c1)CCN1C(=O)C(CC(=O)NCCc2ccccn2)C[C@H](C(=O)N2CCOCC2)[C@@]31C (some centres not stated) | 7.43% | –
44 | COc1cc(C(=O)OCc2ccc([N+](=O)[O-])cc2)cc(OC)c1OC | 5.71% | –
45 | CC(C)(C)OC(=O)C1=C(CO)CS[C@@H]2[C@H](NC(=O)Cc3ccccc3)C(=O)N12 | 8.28% | –
46 | CCN(CC(=O)NCc1ccc(F)cc1)S(=O)(=O)c1ccc(Cl)s1 | -3.18% | –
47 | COc1ccc(N=C(C)c2sc3ccccc3c2O)cc1 | – | 2.31 µM (active)
48 | Cc1cc(NC(=O)CSCC(=O)NC(C)c2ccccc2)no1 (configuration not stated) | 1.08% | –
49 | Cc1ccc(Cc2nc(-c3cccc(C)c3)no2)cc1 | – | 16.4 µM (active)
50 | COc1ccc(C(=O)Nc2cc(S(=O)(=O)N3CCCC3)ccc2Cl)cc1 | -0.914% | –
51 | Cc1noc(C)c1NC(=O)Nc1ccc2c(c1)C(=O)N([C@H](C)CO)C[C@H](C)[C@@H](CN(C)C(=O)Nc1ccccc1)O2 | 3.31% | –
52 | CCCC(=O)N(CCN1CCOCC1)c1nc2ccc(OCC)cc2s1 | 0.969% [at 9.26 µM] | –
53 | Cc1ccc(-c2csc(-c3c[nH]c4ccccc34)n2)cc1 | – | 23.1 µM (active)
54 | CN1CCN(c2ccc(NC(=O)c3ccc4c(c3)[nH]c(=O)n4Cc3ccc(F)cc3)cc2)CC1 | -2.36% | –
55 | C/C(=N\NC(=O)Cc1ccc(F)cc1)c1ccc(F)cc1 | -0.933% | –
56 | Brc1ccccc1/C=N/Nc1nc2ccccc2o1 | – | 11.6 µM (active)
57 | CC[C@]12c3[nH]c4cc(CCC(=O)N(C)C)ccc4c3CCN1C(=O)[C@@H](CC(=O)NCCCn1ccnc1)C[C@@H]2C(=O)N1CCN(C(=O)C2CC2)CC1 | 2.47% | –
58 | O=c1c2ccccc2nc(N/N=C/c2ccccc2)n1O | 3.16% | –
59 | N#C/C(=C1/CCCN1)c1ccccn1 | -2.36% | –
60 | CCS(=O)(=O)n1nc(-c2ccccc2)nc1SCc1ccccc1 | – | 10.3 µM (active)
61 | O=C(NN=Cc1ccc(N2CCOCC2)cc1)c1cc2ccccc2cc1O | -2.13% | –
62 | Cc1ccccc1NC(=O)CSC(=O)c1ccccc1 | -4.93% | –
